Hits are enriched below; roughly 2.7% of the tested compounds scored in any of these assays.
ANO1 block: TMEM16A chloride channel inhibitors, primary screen, cell-based, HTS; Anoctamin-1 (Mus musculus), Q8BHY3; HEK293 TMEM16A/YFP iodide influx fluorescence, ionomycin; normalized B-score (activity score, 25-100; higher = stronger inhibition) at 10 µM; 1.2% of 310,000 active;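 active = ratio plate-corrected score three or more library SD toward inhibition, starting fluorescence score within five deviations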;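 note: score derived from kinetic fluorescence span divided by baseline fluorescence per well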
IDE cell activ: human IDE activators in live cells, primary screen, fluorescence polarization, HEK cells, FAbeta-B substrate. 0.073% of 340,000 active. AID 493087, 2011. activation, % at 5.96 µM. Insulin-degrading enzyme (Homo sapiens), P14735. FAbeta-B cleavage; 0% vehicle, 100% cell-free pure enzyme wells;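 active = activation above the mean of all tested compounds plus 3 SD, set per screening campaign, cut at about 17% in these data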
ANO1 activ: TMEM16A chloride channel activators or potentiators, primary screen, cell-based, HTS; Anoctamin-1 (Mus musculus), Q8BHY3; HEK293 TMEM16A/YFP-H148Q/I152L, iodide quench fluorescence; hits give low values; B-score at 10 µM; 0.3% of 340,000 active; AID 623877, 2012;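 active = fluorescence-ratio B-score plate-corrected deviation score at least 3 library SD below zero, with starting fluorescence score within 5 deviations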;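 note: channel opened by trigger with iodide after compound preincubation; score built on the fluorescence ratio of max minus min over baseline; more negative score means more quench and so TMEM16A activation or potentiation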
CHT inh: inhibitors of human choline transporter CHT. High affinity choline transporter 1 (Homo sapiens), Q9GZV3. CHT-expressing cells, membrane potential dye, choline response; hits give low values. B-score at 10 µM. 0.86% of 310,000 active. AID 488975, 2010;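 active = B-score over 3 SD under the library average, and starting fluorescence ratio not unusually high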;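 note: choline stimulus applied at its EC90 after an EC20 pre-addition; B-score computed on integrated fluorescence ratio after choline addition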
Target sequence (Q9GZV3 whole entry, looked up): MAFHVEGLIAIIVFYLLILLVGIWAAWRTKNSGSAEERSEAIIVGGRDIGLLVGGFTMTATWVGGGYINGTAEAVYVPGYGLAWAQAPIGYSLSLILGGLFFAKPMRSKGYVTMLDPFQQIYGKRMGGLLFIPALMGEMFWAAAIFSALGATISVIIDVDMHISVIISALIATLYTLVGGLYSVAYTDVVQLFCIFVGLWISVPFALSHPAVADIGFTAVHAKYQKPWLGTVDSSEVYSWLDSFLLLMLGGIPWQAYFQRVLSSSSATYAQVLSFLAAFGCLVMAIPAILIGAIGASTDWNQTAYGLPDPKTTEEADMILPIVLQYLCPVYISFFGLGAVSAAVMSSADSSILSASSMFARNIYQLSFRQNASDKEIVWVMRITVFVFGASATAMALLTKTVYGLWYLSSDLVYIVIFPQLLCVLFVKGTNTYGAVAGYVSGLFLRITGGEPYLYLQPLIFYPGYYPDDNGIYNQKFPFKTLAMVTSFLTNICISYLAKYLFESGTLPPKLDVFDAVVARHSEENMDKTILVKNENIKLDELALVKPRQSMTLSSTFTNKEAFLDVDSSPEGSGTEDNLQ
CHT allo act: CHT positive allosteric modulators, primary screen, cell-based, membrane potential dye, choline EC20; 0.49% of 310,000 active; B-score at 10 µM; AID 488977, 2010; CHT-expressing cells; hits give high values; LV-AA mutant CHT in HEK293 cells;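 active = initial fluorescence not abnormally high and integrated response B-score, plate-corrected, over 3 SD above library mean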
IDE inh: human IDE inhibitors in live cells, primary screen, fluorescence polarization, HEK cells, FAbetaB substrate; Insulin-degrading enzyme (Homo sapiens), P14735; 0.41% of 320,000 active; inhibition, % at 5.59 µM; FAbetaB cleavage;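 active = percent inhibition above the average of all tested compounds plus 3 SD, set per screening campaign, cut at about 16% in these data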;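 note: IDE supplied by intact live HEK cells; FP after avidin binding of uncleaved biotin substrate so inhibition keeps polarization high; 0% = DMSO wells and 100% = 60 µM reference IDE inhibitor Ii1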
TMEM16A reconf: TMEM16A chloride channel inhibitors, confirmation, cell-based, re-confirmation; HEK293 TMEM16A/YFP-H148Q, iodide quench fluorescence; ionomycin added to raise cell calcium; inhibition, % at 10 µM; shares compounds with ANO1 block; AID 652189, 2013; 39% of 2,300 active;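 active = mean duplicate percent inhibition, scaled so buffer wells are 0 and the reference blocker 100, over three buffer SD above buffer mean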
TMEM16A Ca cntr: calcium mobilization in TMEM16A/YFP HEK293 cells, confirmation, counter-screen for TMEM16A inhibitor project | shares compounds with ANO1 block | Fluo4 calcium mobilization | calcium response (% of ionomycin), % at 10 µM | 2% of 2,300 active;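 active = duplicate-averaged calcium signal over 20% of the ionomycin maximum, relative to buffer baseline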;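 note: each well's signal is peak minus trough fluorescence divided by its pre-addition baseline; 0% = buffer wells and 100% = ionomycin wells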
YFP-HEK293 quench: iodide YFP quench changes in parental YFP-HEK293, counter-screen for TMEM16A inhibitor project, cell-based | shares compounds with ANO1 block | ionomycin | YFP ratio F(max-min)/F0 at 10 µM | 2,300 tested, under 10 active;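 active = yellow fluorescent protein signal ratio exceeding the buffer control mean by over 5 SD of those controls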;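 note: ratio is mean of duplicate wells from kinetic YFP trace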
ClC-1 rat inh: ClC-1 chloride channel inhibition, selectivity assay for TMEM16A inhibitor project, cell-based, voltage-dependent ClC-1. shares compounds with ANO1 block. CHO ClC-1-YFP, iodide influx fluorescence quench; iodide control reads 0, buffer control 100. ratio percent, % at 10 µM. 2,300 tested, under 10 active;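 active = duplicate-mean ratio percent above the mean of iodide-only control wells, which defines zero, plus 5 of their SD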;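 note: higher percent means stronger block of ClC-1 iodide influx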
The depositor's hits bear a star; i = inactive; / = no result given.

SMILES | ANO1 block | IDE cell activ | ANO1 activ | CHT inh | CHT allo act | IDE inh | TMEM16A reconf | TMEM16A Ca cntr | YFP-HEK293 quench | ClC-1 rat inh
O=c1c(C/C=C/c2ccccc2)c(O)ccn1Cc1ccc(Cl)cc1Cl | 100* | 2 | i | i | i | -8 | i | i | -0.78 | -18
C=C(C)COc1ccc(-c2[nH]ncc2Oc2ccccc2OC)c(O)c1 | i | 2 | i | i | i | 0 | / | / | / | /
CC1=C(C(=O)OCC(Br)(Br)Br)C(c2cccc([N+](=O)[O-])c2)NC(=O)N1CCCC(=O)O (centres undefined) | 25* | 2 | i | i | i | -2 | i | i | -0.99 | 0
CCCOc1ccc(-c2c(C(=O)N/N=C/C3CCCCC3)nnn2-c2nonc2N)cc1 | i | -3 | i | i | i | 5 | / | / | / | /
CCOC(=O)[C@H]1[C@H]2COc3ccc(Br)cc3[C@@H]2N2C(=O)N(c3ccccc3)C(=O)[C@@]12C | / | 6 | i | / | / | -4 | / | / | / | /
Cc1ccc(NS(=O)(=O)c2ccc(OCC(=O)Nc3cccc([N+](=O)[O-])c3)c(C)c2)cc1 | 25* | -3 | i | i | i | 7 | i | i | -0.93 | -8
O=C(Cc1ccccc1[N+](=O)[O-])NCCC1=CCCCC1 | i | 6 | i | i | i | 0 | / | / | / | /
OCC[C@@H]1C[C@@H](O)[C@H](O)[C@@]2(CCCc3ccccc3O2)O1 | i | 4 | i | i | i | -3 | / | / | / | /
CC1=CC(C)(C)N(C(=O)c2ccc(F)cc2)c2cc3c(cc21)OCO3 | 100* | 3 | i | i | i | -5 | 58%* | i | -1 | -13
COCCNC(=O)c1cccc(NC(=O)C2=C(C)OCCS2)c1 | i | 4 | i | i | i | 3 | / | / | / | /
O=C(CCc1ccc(O)cc1)c1c(O)cc(O)cc1O | 25* | -3 | i | i | i | -1 | 18%* | i | -1 | -17
COc1cc(NC(=O)c2cnc(N)o2)cc(C(=O)Nc2cccc(C(F)(F)F)c2)c1 | 100* | -4 | i | i | i | 7 | 46%* | i | -0.87 | -14
COc1ccc(NS(=O)(=O)c2ccc3c(c2)CCC(=O)N3)cc1O | / | -2 | i | / | / | / | / | / | / | /
COC(=O)C1=C(Nc2ccccc2NC(=O)c2ccccc2C(=O)O)CSC1 | i | -2 | i | i | i | -1 | / | / | / | /
CCN(CC)S(=O)(=O)c1ccc(NCCc2ccccn2)nc1 | i | 2 | i | i | i | -1 | / | / | / | /
O=Cc1c(N2CCCCC2)nc2ccccn2c1=O | i | / | i | i | i | 2 | / | / | / | /
Cc1cc2nc3c(=O)n(CCc4ccccc4)c(=O)[nH]c3nc2cc1N | i | -22 | i | i | i | 13 | / | / | / | /
Cc1ccc(S(=O)(=O)N2CCN(C(=O)CCC(=O)NCc3cccc(C(F)(F)F)c3)CC2)cc1 | 25* | 2 | i | i | i | 2 | i | i | -1.2 | -20
CC1CC(C)CN(c2ncnc3c2cnn3Cc2ccc(Cl)cc2)C1 (centres undefined) | 25* | 1 | i | i | i | 1 | i | i | -1 | -2
Cc1ccc(C)c(S(=O)(=O)C(C#N)c2nc3ccccc3nc2N2CCOCC2)c1 (centres undefined) | 25* | 3 | i | i | i | 0 | 22%* | i | -0.89 | -14
CCN1CCN(CCCNC(=O)c2ccc(/C=C3/Sc4ccccc4N(Cc4ccccc4F)C3=O)cc2)CC1 | i | 11 | i | i | i | -2 | 25%* | i | -1.3 | -6
COc1cc(-c2cc(=O)c3c(O)cc(O)cc3o2)ccc1O | i | / | / | i | i | 9 | / | / | / | /
COc1cccc(C2=CC(c3cccc(OC)c3OC(F)F)n3nnnc3N2)c1 (centres undefined) | 100* | 3 | i | i | i | 4 | i | i | -1 | -3
Cc1n(CC(=O)c2ccc(F)cc2)c2ccccc2[n+]1C | i | 6 | i | i | i | 2 | / | / | / | /
COc1cccc(/C=C2\CCC(C3CCCC3)C2=O)c1OC (centres undefined) | 25* | -3 | i | i | i | 2 | 18%* | i | -0.98 | -8
SMILES | ANO1 block | IDE cell activ | ANO1 activ | CHT inh | CHT allo act | IDE inh | TMEM16A reconf | TMEM16A Ca cntr | YFP-HEK293 quench | ClC-1 rat inh
COc1ccc(CN2C(=O)c3ccccc3C(/C=N\OCc3ccc(C)cc3)C2=O)cc1 (centres undefined) | i | 2 | i | i | i | 1 | 26%* | i | -1.3 | -6
CCCCN(C(=O)Cn1ncc(Cl)c(Cl)c1=O)c1c(N)n(CC(C)C)c(=O)[nH]c1=O | i | -2 | i | i | i | 0 | / | / | / | /
Cc1c(NC(=O)C(C)Sc2ccccc2)c(=O)n(-c2ccccc2)n1C (centres undefined) | i | 2 | i | i | i | 4 | i | i | -0.82 | -8
O=C(Nc1cccc(C(F)(F)F)c1)c1cccnc1NCCc1ccccc1 | 25* | 5 | i | i | i | 5 | i | i | -1.1 | -5
Cn1c(=O)oc2cc(S(=O)(=O)N3CCN(C(=O)c4ccco4)CC3)ccc21 | 100* | 0 | i | i | i | -4 | i | i | -1 | -6
O=C(/C=C/c1ccc(Cl)cc1)Nc1ccc(CN2CCOCC2)cc1 | i | -11 | i | i | i | 2 | / | / | / | /
c1nc(NCC2CCCO2)c2[nH]cnc2n1 (centres undefined) | 25* | -6 | i | i | i | 2 | i | i | -1 | -14
CCOc1ccc(NC(=O)CN(C)C(=O)C2CCCO2)cc1OCC (centres undefined) | / | -4 | i | / | / | / | / | / | / | /
